Records with an inconclusive call do not appear. Calls of active or inactive are those of the source. The call rests on the fitted dose curve; in most records, active means well fitted curve in the direction sought with a large enough effect; inconclusive means small, poorly fitted or top-dose-only effect, or another doubt; inactive means no such curve, though single readings can be large; an effect the other way counts as inactive or inconclusive.
Assays:
[1] = qHTS of pediatric cancer cell lines to identify multiple opportunities for drug repurposing: Primary screen for SK-N-SH cells (AID 1347098); conditions: SK-N-SH viability, CellTiter-Glo luminescence, 48 h; series mostly up to 57 µM; further: nearly all actives have a fitted effect of over 65% in size; further: potency means the concentration at half of the fitted maximal effect
How it was run: (§1)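 Cells (500-1,000/well) rested 5 h, then received compounds for 48 h; metabolically active cells were measured by CellTiter-Glo luminescence. Final concentrations spanned up to 46 µM (MIPE, 11-point) or 0.59 nM-46 µM (NPC, 8-point) in primary screens, 11-point in follow-ups.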

[2] = qHTS of pediatric cancer cell lines to identify multiple opportunities for drug repurposing: Primary screen for NB1643 cells (AID 1347099); conditions: NB1643 neuroblastoma viability, CellTiter-Glo luminescence, 48 h; series mostly up to 46 µM; further: nearly all actives have a fitted effect of over 50% in size; further: potency means the concentration at half of the fitted maximal effect
How it was run: (§2)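 Quantitative HTS format: each compound titrated (MIPE 11 points from 0.78 nM, NPC 8 points from 0.59 nM) onto cells plated 5 hours earlier. After 48 h at 37 degrees C, CellTiter-Glo luminescence was recorded.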

[3] = qHTS of pediatric cancer cell lines to identify multiple opportunities for drug repurposing: Primary screen for BT-12 cells (AID 1347101); conditions: BT-12 viability, CellTiter-Glo luminescence, 48 h; series mostly up to 57.3 µM; further: nearly all actives have a fitted effect of over 25% in size; further: potency means the concentration at half of the fitted maximal effect
How it was run: as §1

[4] = qHTS of pediatric cancer cell lines to identify multiple opportunities for drug repurposing: Primary screen for RD cells (AID 1347104); conditions: RD rhabdomyosarcoma viability, CellTiter-Glo luminescence, 48 h; series mostly up to 46 µM; further: nearly all actives have a fitted effect of over 55% in size; further: potency means the concentration at half of the fitted maximal effect
How it was run: as §2

[5] = qHTS of pediatric cancer cell lines to identify multiple opportunities for drug repurposing: Primary screen for MG 63 (6-TG R) cells (AID 1347105); conditions: MG 63 (6-TG R) viability, CellTiter-Glo, 48 h; series mostly up to 46 µM; further: nearly all actives have a fitted effect of over 50% in size; further: potency means the concentration at half of the fitted maximal effect
How it was run: as §2

[6] = qHTS of pediatric cancer cell lines to identify multiple opportunities for drug repurposing: Primary screen for control Hh wild type fibroblast cells (AID 1347106); conditions: Hh wild-type fibroblast viability, CellTiter-Glo luminescence, 48 h; series mostly up to 46 µM; further: nearly all actives have a fitted effect of over 55% in size; further: potency means the concentration at half of the fitted maximal effect
How it was run: (§3)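 Viability after 48 h compound treatment at 37C, 500-1,000 cells/well, read as ATP luminescence with CellTiter-Glo. Primary screens used 11-point (MIPE, 0.78 nM-46 µM) or 8-point (NPC, 0.59 nM-46 µM) final concentrations; follow-up screens used 11-point dilutions.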

[7] = qHTS of pediatric cancer cell lines to identify multiple opportunities for drug repurposing: Primary screen for Rh41 cells (AID 1347108); conditions: Rh41 rhabdomyosarcoma viability, CellTiter-Glo luminescence, 48 h; series mostly up to 46 µM; further: nearly all actives have a fitted effect of over 70% in size; further: potency means the concentration at half of the fitted maximal effect
How it was run: as §2

[8] = qHTS of pediatric cancer cell lines to identify multiple opportunities for drug repurposing: Primary screen for Rh18 cells (AID 1347102); conditions: Rh18 rhabdomyosarcoma viability, CellTiter-Glo luminescence, 48 h; series mostly up to 46 µM; further: nearly all actives have a fitted effect of over 65% in size; further: potency means the concentration at half of the fitted maximal effect
How it was run: as §3

[9] = qHTS of pediatric cancer cell lines to identify multiple opportunities for drug repurposing: Primary screen for OHS-50 cells (AID 1347103); conditions: OHS-50 osteosarcoma viability, CellTiter-Glo luminescence, 48 h; series mostly up to 57.3 µM; further: nearly all actives have a fitted effect of over 40% in size; further: potency means the concentration at half of the fitted maximal effect
How it was run: as §1

[10] = qHTS of pediatric cancer cell lines to identify multiple opportunities for drug repurposing: Primary screen for Rh30 cells (AID 1347107); conditions: Rh30 rhabdomyosarcoma viability, CellTiter-Glo luminescence, 48 h; series mostly up to 46 µM; further: nearly all actives have a fitted effect of over 75% in size; further: potency means the concentration at half of the fitted maximal effect
How it was run: as §3

[11] = qHTS of pediatric cancer cell lines to identify multiple opportunities for drug repurposing: Primary screen for LAN-5 cells (AID 1347100); conditions: LAN-5 neuroblastoma viability, CellTiter-Glo luminescence, 48 h; series mostly up to 46 µM; further: potency means the concentration at half of the fitted maximal effect
How it was run: as §3

[12] = qHTS of pediatric cancer cell lines to identify multiple opportunities for drug repurposing: Confirmatory screen for A673 cells (AID 1347110); conditions: A673 Ewing sarcoma cell viability; series mostly up to 45.9 µM; further: potency means the concentration at half of the fitted maximal effect; nearly all actives have a fitted effect of over 65% in size
How it was run: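 A673 cells seeded at 500-1,000 cells/well, rested 5 h, then dosed; primary MIPE 11-point (0.78 nM to 46 µM), NPC (0.59 nM to 46 µM); confirmatory 11-point. CellTiter-Glo luminescence after 48 h.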

[13] = qHTS of pediatric cancer cell lines to identify multiple opportunities for drug repurposing: Confirmatory screen for SK-N-MC cells (AID 1347111); conditions: SK-N-MC cell viability; series mostly up to 45.9 µM;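 further: potency means the concentration at half of the fitted maximal effect; cells exposed to compound for 48 h before the readout; nearly all actives have a fitted effect of over 70% in size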
How it was run: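 SK-N-MC cells at 500-1,000 cells/well in growth media were pre-incubated 5 h, then exposed to compounds at 11-point dilutions for 48 h at 37 degrees C, 5% CO2. Viability was read as CellTiter-Glo luminescence.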

[14] = qHTS of pediatric cancer cell lines to identify multiple opportunities for drug repurposing: Confirmatory screen for BT-12 cells (AID 1347112); conditions: BT-12 rhabdoid tumor cells, viability; series mostly up to 45.9 µM; further: potency means the concentration at half of the fitted maximal effect; nearly all actives have a fitted effect of over 55% in size
How it was run: as §3

[15] = qHTS of pediatric cancer cell lines to identify multiple opportunities for drug repurposing: Confirmatory screen for DAOY cells (AID 1347114); conditions: DAOY medulloblastoma cells viability, cytotoxicity qHTS; series mostly up to 45.9 µM; further: potency means the concentration at half of the fitted maximal effect; nearly all actives have a fitted effect of over 65% in size
How it was run: (§4)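 Viability measured as metabolically active cells via CellTiter-Glo luminescence following 48 hours of compound exposure, 11-point dilutions in confirmatory testing. 500-1,000 cells/well plated 5 hours before dosing; controls were DMSO and 2.3 µM bortezomib.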

[16] = qHTS of pediatric cancer cell lines to identify multiple opportunities for drug repurposing: Confirmatory screen for NB-EBc1 cells (AID 1347115); conditions: NB-EBc1 neuroblastoma cells, viability (cytotoxicity); series mostly up to 45.9 µM; further: nearly all actives have a fitted effect of over 45% in size
How it was run: as §3

[17] = qHTS of pediatric cancer cell lines to identify multiple opportunities for drug repurposing: Confirmatory screen for SJ-GBM2 cells (AID 1347116); conditions: SJ-GBM2 glioblastoma cells, viability; series mostly up to 45.9 µM; further: potency means the concentration at half of the fitted maximal effect; nearly all actives have a fitted effect of over 60% in size
How it was run: as §4

[18] = qHTS of pediatric cancer cell lines to identify multiple opportunities for drug repurposing: Confirmatory screen for BT-37 cells (AID 1347117); conditions: BT-37 pediatric cancer cells, viability; series mostly up to 45.9 µM; further: potency means the concentration at half of the fitted maximal effect; nearly all actives have a fitted effect of over 55% in size
How it was run: as §3

[19] = qHTS of pediatric cancer cell lines to identify multiple opportunities for drug repurposing: Confirmatory screen for LAN-5 cells (AID 1347113); conditions: LAN-5 neuroblastoma cell viability; series mostly up to 45.9 µM
How it was run: as §3

Measured: Potency

CS(=O)(=O)c1ccc(-c2cnc(N)c(C(=O)Nc3ccccc3)n2)cc1
inactive: [1] | [2] | [3] | [4] | [5] | [6] | [7]

CC(=O)OCCN1C(=O)c2c(C)nc3ccc(S(=O)(=O)N4CCOCC4)cc3c2C1=O
active: [3] 10.9 µM | [9] 24.3 µM
inactive: [1] | [8] | [5] | [6] | [10] | [7]

c1cc(-c2cnn3cc(-c4ccc(OCCN5CCCCC5)cc4)cnc23)ccn1
active: [2] 3.72 µM | [11] 9.35 µM | [3] 24.3 µM | [8] 20.9 µM | [9] 9.68 µM | [4] 18.7 µM | [5] 18.7 µM | [10] 18.7 µM | [7] 9.35 µM

Cc1cn2cc(C(=O)N(C)CCO)cc(N[C@@H]3CCOc4cccc(C)c43)c2n1
inactive: [2] | [11] | [3] | [8] | [4] | [5] | [6] | [10] | [7]

O=C(O)CCCc1c[nH]c2ccccc12
inactive: [1] | [8] | [9] | [6] | [10] | [7]

N#CCNC(=O)c1ccc(-c2ccnc(Nc3ccc(N4CCOCC4)cc3)n2)cc1
active: [1] 12.1 µM | [3] 17.2 µM | [4] 16.6 µM | [7] 18.7 µM

COc1ccc(F)c(F)c1C(=O)c1cnc(NC2CCN(S(C)(=O)=O)CC2)nc1N
inactive: [10] | [16]
active: [1] 2.71 µM | [9] 3.06 µM | [4] 5.26 µM | [7] 7.43 µM | [12] 2.93 µM | [13] 1.31 µM | [14] 3.69 µM | [15] 8.27 µM | [17] 0.827 µM | [18] 2.33 µM

Cn1cc(-c2ccncc2)c(-c2ccc(OCc3ccc4ccccc4n3)cc2)n1
inactive: [1] | [8] | [6]

CCN(CC)CCCCNc1ncc2cc(-c3cc(OC)cc(OC)c3)c(NC(=O)NC(C)(C)C)nc2n1
inactive: [2] | [5]
active: [11] 18.7 µM | [3] 24.3 µM | [8] 13.2 µM | [4] 16.6 µM | [6] 29.6 µM | [7] 11.8 µM

COc1cc2ncn(-c3cc(OCc4ccccc4C(F)(F)F)c(C(N)=O)s3)c2cc1OC
active: [1] 24.1 µM | [9] 1.22 µM | [4] 1.66 µM | [5] 7.43 µM | [6] 18.7 µM

CCCCOc1c(C(=O)c2c(F)cc(C)cc2F)cnc2n[nH]cc12
active: [2] 2.96 µM | [11] 4.18 µM | [3] 6.11 µM | [9] 5.44 µM | [4] 18.7 µM | [5] 11.8 µM | [7] 18.7 µM
inactive: [8] | [10]

COc1ccc2c(OCc3nnc4ccc(-c5ccccc5)nn34)ccnc2c1
inactive: [2] | [11] | [3] | [8] | [9] | [4] | [5] | [10]

CN1c2cc(O)c(N=NC(N)=O)cc2CC1S(=O)(=O)O (stereo not given)
inactive: [2] | [11] | [3] | [8] | [9] | [4] | [5] | [6] | [10] | [7]

Cn1c2cc(S(C)=O)sc2c2cnn(Cc3cccc(N)c3)c(=O)c21 (stereo not given)
inactive: [2] | [11] | [3] | [8] | [9] | [4] | [5] | [6] | [10]

CC(C)(O)CCc1ccc(OCc2cc(-c3cccc(OC(F)F)c3)c3ncccc3c2)cc1
inactive: [11] | [3] | [8] | [4] | [5] | [6] | [10] | [7]
active: [2] 18.7 µM

Nc1ccc(S(=O)(=O)Nc2ncccn2)cc1
inactive: [2] | [11] | [3] | [8] | [5] | [6] | [10] | [7]

CNC(=O)c1ccc(-c2cnc3ncc(Cc4ccc5ncccc5c4)n3n2)cc1F
inactive: [2] | [11] | [3] | [8] | [9] | [4] | [6] | [10] | [7]

CC(C)c1cnn2c(NCc3ccccc3)cc(N[C@@H](CO)[C@H](O)CO)nc12
active: [1] 0.304 µM | [9] 0.273 µM | [4] 0.372 µM | [7] 0.743 µM | [12] 0.369 µM | [13] 0.585 µM | [14] 0.522 µM | [19] 0.293 µM | [18] 0.369 µM
inactive: [6]

COc1cc2ncnc(Nc3ccc(F)c(Cl)c3)c2cc1NC(=O)C=CCN1CCCCC1
inactive: [6]
active: [2] 14.8 µM | [11] 14.8 µM | [3] 24.3 µM | [8] 18.7 µM | [9] 7.69 µM | [4] 29.6 µM

Source: PubChem BioAssay (NCATS)
